# SMARCA2 act: increases SMARCA2 function in MMTV reporter cells; MG213 cells, MMTV-luciferase reporter, dexamethasone, overnight; activation, % at 9.1 µM; 370,000 compounds, 1% hits; in the data active means activation above about 7.8%;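 further: 0% = vehicle wells and 100% = reference activator wells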
# hgDAF12 agonist: hgDAF-12 agonism, primary luciferase screen; 370,000 compounds, 1.8% hits; HEK293 GAL4-hgDAF12 UAS-luciferase reporter, agonist luminescence; normalized to butyrate control; activation, % at 6.8 µM; AID 687014;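 active means activation above a cutoff set at the mean of all screened compounds plus 3 SD, cut at about 10% in these data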;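 further: 0% = DMSO wells and 100% = sodium butyrate wells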
# DAX1 inh-1: inhibitors of DAX1 repression of SF-1 activated StAR promoter; inhibition, % at 6.8 µM; 370,000 compounds, 1.1% hits; HEK293T StAR-luciferase reporter, SF-1/DAX-1 repression relief;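 active means inhibition above the mean over all tested compounds plus 3 SD, cut at about 3.6% in these data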;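 further: 0% = DAX-1 cells with DMSO and 100% = cells lacking DAX-1 with DMSO; higher inhibition means more luminescence from relief of DAX-1 repression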
# DAX1 inh-2: NR0B1 (DAX1) inhibition; P51843; HEK293 Gal4-DAX1 luciferase reporter, luminescence; inhibition, % at 6.75 µM; 340,000 compounds, 0.99% hits;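 active means inhibition above the mean over all tested compounds plus 3 SD, cut at about 4.2% in these data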;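 further: 0% = DAX1-transfected cells with DMSO and 100% = empty-vector control cells with DMSO; inhibition shows as a rise in luminescence from relieved DAX1 repression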
# hcDAF-12 act: activates DAF-12 receptor from parasite H. contortus | HEK293 hcDAF-12 lit1-tk-luc reporter, luminescence; 0% DMSO, 100% Δ7-dafachronic acid | activation, % at 6.8 µM | 370,000 compounds, 1.4% hits;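 active means activation above the mean of all tested compounds plus 3 SD, cut at about 5.5% in these data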;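 further: 100% = response to 3 µM Δ7-dafachronic acid high control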
# ssDAF-12 act: activates DAF-12 receptor from parasite S. stercoralis. activation, % at 6.8 µM. HEK293 ssDAF-12/GRIP1 lit1-tk-luc reporter, luminescence; % of 3 µM dafachronic acid response. 370,000 compounds, 1% hits;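 active means activation above the mean over all tested compounds plus 3 SD, cut at about 0.9% in these data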;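 further: 0% = DMSO-only wells and 100% = 3 µM delta7-dafachronic acid wells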
# DAX1 conf: NR0B1 (human) inhibition, confirmation. shares compounds with DAX1 inh-1. HEK293T StAR-promoter luciferase reporter, SF-1/DAX-1 repression. inhibition, % at 6.8 µM. 2,400 compounds, 87% hits. AID 652134;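 active means inhibition above the average of every tested compound plus 3 SD, cut at about 3.8% in these data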;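 further: 0% = DAX-1 cells with DMSO and 100% = no DAX-1 control cells with DMSO; active compounds raise luminescence by relieving repression of the StAR reporter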
# Target sequence (P51843 whole entry, looked up): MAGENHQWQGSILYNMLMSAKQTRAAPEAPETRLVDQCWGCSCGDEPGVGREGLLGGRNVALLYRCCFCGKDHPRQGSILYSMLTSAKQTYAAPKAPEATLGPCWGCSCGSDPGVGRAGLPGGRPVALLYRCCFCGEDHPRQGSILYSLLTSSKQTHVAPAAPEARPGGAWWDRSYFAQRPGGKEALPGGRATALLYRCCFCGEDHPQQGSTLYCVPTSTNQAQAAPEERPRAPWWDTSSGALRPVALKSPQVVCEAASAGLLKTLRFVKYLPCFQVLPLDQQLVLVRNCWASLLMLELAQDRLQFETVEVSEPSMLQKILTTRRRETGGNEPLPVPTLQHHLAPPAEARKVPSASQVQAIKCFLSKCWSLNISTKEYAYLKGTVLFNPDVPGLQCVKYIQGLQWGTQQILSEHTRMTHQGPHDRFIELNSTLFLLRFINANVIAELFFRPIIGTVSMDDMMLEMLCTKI
# SF1 mutant ctr: nonselective inhibitor or artifact in SF-1 mutant DAX1 counter-screen; shares compounds with DAX1 inh-1; HEK293 StAR-luciferase, SF-1 AF2 mutant, luminescence; inhibition, % at 6.8 µM; 2,400 compounds, 78% hits; AID 652136;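 active means inhibition above the mean of all tested compounds plus 3 SD, cut at about 3% in these data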;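 further: 0% = DAX-1 transfected cells with DMSO and 100% = cells without DAX-1 with DMSO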
# SMARCA2 act conf: SMARCA2 activation, confirmation screen. shares compounds with SMARCA2 act. MG213 cells, MMTV-luciferase with dexamethasone, luminescence, overnight; MG213 cells expressing E1A, Rb sequestered; DMSO wells 0%, reference activator 100%. activation, % at 9.1 µM. 3,500 compounds, 30% hits;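 active means activation above its plate's cutoff, the mean activation of tested wells plus 3 SD, cut at about 7.9% in these data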
# VP16 Luc act: GAL4-VP16 reporter activation counter-screen; 3,500 compounds, 41% hits; AID 686939; HEK293 GAL4-VP16 pG5luc reporter, luciferase luminescence; scaled: DMSO wells 0%, SAHA wells 100%; shares compounds with SMARCA2 act; activation, % at 9.1 µM;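 active means activation above the solvent-only control well mean plus 3 SD, averaged across control plates, cut at about 5.2% in these data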
# LXR ag: LXR-beta agonism as hcDAF-12 counter-screen; shares compounds with hcDAF-12 act; HEK293 Gal4-LXR tk-luc reporter, luminescence, 24 h; normalized: DMSO 0%, positive control 100%; activation, % at 6.8 µM; 3,400 tested, under 10 active; AID 743027;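 active means mean percent activation of the reporter above a cutoff set as the average over tested compounds plus their standard deviation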
# hcDAF12 ag: confirmation of H. contortus DAF-12 agonists; 3,400 compounds, 61% hits; activation, % at 6.8 µM; shares compounds with hcDAF-12 act; AID 743032; HEK293 hcDAF-12 lit1-tk-luc reporter, luminescence; % of Δ7-dafachronic acid response;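 active means mean activation across triplicate tests above the threshold derived from the earlier primary screen, cut at about 5.5% in these data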;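 further: 0% = DMSO only wells and 100% = 3 µM Δ7-dafachronic acid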
# * = called active by the depositor; . = no result shown. Hits are enriched below; roughly 4.8% of the tested compounds scored in any of these assays.
SMILES,SMARCA2 act,hgDAF12 agonist,DAX1 inh-1,DAX1 inh-2,hcDAF-12 act,ssDAF-12 act,DAX1 conf,SF1 mutant ctr,LXR ag,hcDAF12 ag,others
C=CCNC(=O)CN(C(=O)Cc1ccc(Cl)nc1)c1cccc(Br)c1,-2,2,0,.,-2,-2,.,.,.,.,
COc1ccc(/C=C2\C(=O)c3ccccc3OC2c2ccccc2)cc1 (centres undefined),2,6,-1,1,-2,-2,.,.,.,.,
Cc1ccccc1-n1cc(-c2ccc(Br)cc2)nc1SCC(N)=O,-3,-2,0,.,-3,-1,.,.,.,.,
CCc1nnc(NC(=O)CSc2nc(C)cc(C)c2C#N)s1,5,11*,6.7*,-1,7.7*,-1,15*,8.4*,1,9.5*,
COc1ccc(-c2csc(-c3ccccc3)n2)c(OC)c1,3,22*,8.9*,4.6*,15*,2.4*,18*,8.5*,2,11*,
Clc1ccc(-c2nc3n(n2)Cc2ccccc2-3)cc1,5,17*,5.1*,3,17*,3.5*,13*,5.5*,2,24*,
O=C(Nc1ccc(N2CCCC2)cc1)c1ccc(Br)cc1,2,-4,0,2,0,0,.,.,.,.,
Cc1ccc2nc(-c3ccc(NC(=O)COC(=O)c4cncc(Br)c4)cc3)sc2c1,6,13*,5.7*,3,9.5*,1.6*,17*,7.5*,2,12*,
COc1cc(N/N=C/c2ccc(N(C)C)cc2)ncn1,3,12*,10*,-2,11*,1,12*,4.3*,2,8.4*,
CC(C)[C@H](NC(=O)OC(C)(C)C)C(=O)NCC1CCC(C(=O)N[C@@H](Cc2ccccc2)C(=O)O)CC1 (some centres undefined),-2,2,0,-1,-2,-1,.,.,.,.,
O=C(O)C1CC(=O)N(c2ccc(OCc3ccccc3Cl)cc2)C1 (centres undefined),-3,-2,0,0,0,-1,.,.,.,.,
c1ccc(-c2noc(-c3cccc4ccccc34)n2)nc1,7,13*,5.5*,-1,18*,3.0*,12*,4.6*,2,20*,
O=C(O)c1ccc(N/N=C/c2cc3cc4c(cc3nc2Cl)OCCO4)cc1,8.4*,24*,7.3*,-5,12*,2.9*,25*,9.6*,3,20*,SMARCA2 act conf=8;VP16 Luc act=11*
CCOC(=O)C1=C(COC(=O)c2ccc(OC)c(S(=O)(=O)N3CCOCC3)c2)NC(=O)NC1C (centres undefined),1,1,-1,0,-1,-2,.,.,.,.,
Cc1ccc(-c2cc(NC(=O)c3ccccc3[N+](=O)[O-])n[nH]2)cc1,1,1,0,-2,-1,-1,.,.,.,.,
c1ccc(-c2csc(Nc3ccc4c(c3)OCCO4)n2)cc1,0,19*,6.9*,3,15*,3.1*,20*,7.0*,2,16*,
Cc1c(C(=O)NC2=NCCS2)oc2ccccc12,4,14*,5.3*,1,19*,2.7*,14*,7.2*,2,21*,

# Screening data (PubChem)
